{"source": "paper PMC7819943", "about": "“Rice protein-binding microarrays: a tool to detect cis-acting elements near promoter regions in rice”", "note": "Whole data set: some 39,000 sequences, median “fluorescence intensity (a.u.)” near 4,300, cut for the highest 2% near 39,000. For the sample, the highest values were picked, then their nearest neighbours and some sequences at random."}
{"target": "T1, OsSMF1 (Oryza sativa, UniProt Q6ZLB0 1-436)", "T1 sequence": "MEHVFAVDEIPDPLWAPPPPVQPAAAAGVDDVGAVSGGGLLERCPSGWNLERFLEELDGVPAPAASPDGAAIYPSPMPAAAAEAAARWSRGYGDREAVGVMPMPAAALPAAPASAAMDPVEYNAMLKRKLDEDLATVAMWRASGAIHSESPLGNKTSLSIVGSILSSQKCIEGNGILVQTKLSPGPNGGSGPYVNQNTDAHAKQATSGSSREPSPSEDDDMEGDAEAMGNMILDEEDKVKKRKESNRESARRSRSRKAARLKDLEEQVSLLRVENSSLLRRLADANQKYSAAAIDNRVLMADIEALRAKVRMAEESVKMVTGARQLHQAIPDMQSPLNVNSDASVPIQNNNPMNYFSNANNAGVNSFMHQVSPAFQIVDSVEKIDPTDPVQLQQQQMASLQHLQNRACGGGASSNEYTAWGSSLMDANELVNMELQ", "assay": "protein-binding microarray (RPBM); PBS, 2% BSA, 51.3 ng/ul salmon testes DNA, 50 uM zinc acetate, 200 nM TF, 25 C, 1 h; high values mean tight binding", "conditions": "protein: recombinant; tags: N-terminal polyhistidine and DsRed monomer fusion (pET32a); chain copies: 2; label: CyDye5-dUTP incorporated in the synthesized complementary strand; 3' TTTTT single-stranded linker to array surface; dsDNA, one strand shown", "procedure,_shortened": "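Transcription factors were made in E. coli BL21-CodonPlus as N-terminal fusions to a polyhistidine tag and DsRed, then purified on Ni–NTA. After primer extension with Cy5-dUTP and blocking with 2% BSA, a custom Agilent array was exposed for 1 h at 25 °C to 200 nM protein in PBS, 2% BSA, salmon testes DNA and 50 µM zinc acetate. Washed arrays were scanned on an Axon 4000B, and the binding signal is per-feature fluorescence intensity in arbitrary units.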"}
{"sequence": "TTTCCTTGGAGAATCCAGATCAGCTTCCTAATCACCCTCACGGAGTCACCTAGTGCAG", "binding signal": "4040 fluorescence intensity (a.u.)"}
{"sequence": "TTCCAGTCCACCGTGGCGGTGGCGCGTCAGCTTTCCAGCCCGGAGTCACCTAGTGCAG", "binding signal": "12000 fluorescence intensity (a.u.)"}
{"sequence": "CTGTGTGAACAACAAATCAATGGCCACGTCATATATGTACCGGAGTCACCTAGTGCAG", "binding signal": "16800 fluorescence intensity (a.u.)"}
{"sequence": "AACAGCTCAATTAATTAATCGCCCACACCGAAGCGCGCACCGGAGTCACCTAGTGCAG", "binding signal": "39800 fluorescence intensity (a.u.)"}
{"sequence": "GATCCCGGGCCCGGCCCACTGGCCCAGTCAACTAATCCTCCGGAGTCACCTAGTGCAG", "binding signal": "53100 fluorescence intensity (a.u.)"}
{"sequence": "CCGCACGCGCTCCCTTCACCCACCTCGATCGAGCTCCATGCGGAGTCACCTAGTGCAG", "binding signal": "3570 fluorescence intensity (a.u.)"}
{"sequence": "CAACACCGCCACGTAGGCGCCACATCAGCAAAACCATCCTCGGAGTCACCTAGTGCAG", "binding signal": "23200 fluorescence intensity (a.u.)"}
{"sequence": "CCCAGCTGTCTTTCCTCCAGGTCACCTGACAAATGTCACTCGGAGTCACCTAGTGCAG", "binding signal": "3950 fluorescence intensity (a.u.)"}
{"sequence": "AAAATGGAGAGAAGAGGAAGGGACAGATGACGTGGCATCCCGGAGTCACCTAGTGCAG", "binding signal": "48900 fluorescence intensity (a.u.)"}
{"sequence": "GAATGAAAACTCAGGGGTAAGTAGGAGATGACGCAAAGTTCGGAGTCACCTAGTGCAG", "binding signal": "3580 fluorescence intensity (a.u.)"}
{"sequence": "CCTACACATATATATATATATATGCATGGCAACTTGGCAACGGAGTCACCTAGTGCAG", "binding signal": "3340 fluorescence intensity (a.u.)"}
{"sequence": "CCCTTGTCCATCCGCCAACGCCACGTCACCTCCTCCGCTACGGAGTCACCTAGTGCAG", "binding signal": "52100 fluorescence intensity (a.u.)"}
{"sequence": "CCACATCGGATGCCACGTCAGCCCTAGCCACATCAGCGCACGGAGTCACCTAGTGCAG", "binding signal": "38500 fluorescence intensity (a.u.)"}
{"sequence": "GATTAATTGATTTATTTCTTTCTGCTTTACCCGGTCGCCACGGAGTCACCTAGTGCAG", "binding signal": "19200 fluorescence intensity (a.u.)"}
{"sequence": "GAACGGGACCAGCTACTATAGTGAAATTTAGATTTCAAAGCGGAGTCACCTAGTGCAG", "binding signal": "42200 fluorescence intensity (a.u.)"}
{"sequence": "TGATCAAAGGGTTTTACTAAAGGAGTTATGGTCTAATTTTCGGAGTCACCTAGTGCAG", "binding signal": "64900 fluorescence intensity (a.u.)"}
{"sequence": "AATGGGGCTATAGGTAATTATGCTTAGAAGTCCGGTTCATCGGAGTCACCTAGTGCAG", "binding signal": "5130 fluorescence intensity (a.u.)"}
{"sequence": "TGAATGCACGTACTGGTGATGAATCTCTGATGGATGGAAGCGGAGTCACCTAGTGCAG", "binding signal": "3210 fluorescence intensity (a.u.)"}
{"sequence": "TTCCAACCCGCCCCGTGTGCTGACGTGGCAGCCATGTTGGCGGAGTCACCTAGTGCAG", "binding signal": "19300 fluorescence intensity (a.u.)"}
{"sequence": "AAATTTTAATACGTGTAGCATTGCTCCCGGTAATGTATTTCGGAGTCACCTAGTGCAG", "binding signal": "3700 fluorescence intensity (a.u.)"}
{"sequence": "GTTGTTGTTCTTGGATGTGAATGTGAATAATGTGATGTTTCGGAGTCACCTAGTGCAG", "binding signal": "3350 fluorescence intensity (a.u.)"}
{"sequence": "CCGTCGCCGGCGGCGGATCGGCCCCACATCACCTCGGCCTCGGAGTCACCTAGTGCAG", "binding signal": "3250 fluorescence intensity (a.u.)"}
{"sequence": "TATAGTGGCAACGCATGCTGACGTTACGGTGTACCGCCGTCGGAGTCACCTAGTGCAG", "binding signal": "5900 fluorescence intensity (a.u.)"}
{"sequence": "GCCTGTGGCCCACGCCGTCAGTGGGAGTGGCGGTGTCGGGCGGAGTCACCTAGTGCAG", "binding signal": "3960 fluorescence intensity (a.u.)"}
{"sequence": "GATTTTATTCGACGTGTCAGCTGACTCAGATGGTCGGTAGCGGAGTCACCTAGTGCAG", "binding signal": "39100 fluorescence intensity (a.u.)"}
{"sequence": "TTGGAGGGGAAGCTATCGTGTATCCACTGCGGAGCACGGCCGGAGTCACCTAGTGCAG", "binding signal": "3650 fluorescence intensity (a.u.)"}
{"sequence": "TTACTAGTACATTTAATATATTTATTTAATGTATTTGTATCGGAGTCACCTAGTGCAG", "binding signal": "3140 fluorescence intensity (a.u.)"}
{"sequence": "CGGCGCCTAGACTGCGTATCGTAGCTGTCGAACGTGTCGTCGGAGTCACCTAGTGCAG", "binding signal": "3640 fluorescence intensity (a.u.)"}
{"sequence": "TTAGACACGTAGGTGCCATGTCAGCCAAAACCACCGAGGGCGGAGTCACCTAGTGCAG", "binding signal": "17100 fluorescence intensity (a.u.)"}
{"sequence": "ACACCATGCGTATGATGCAATACCTATTGACTCCATTGAACGGAGTCACCTAGTGCAG", "binding signal": "3380 fluorescence intensity (a.u.)"}
{"sequence": "GGGGACATTACTCCGTGGTTTACATGTCATCCAAATAGTTCGGAGTCACCTAGTGCAG", "binding signal": "5320 fluorescence intensity (a.u.)"}
{"sequence": "AGGTGGAGGCGCCGGTGTGGGTGGTGGAGCGGGAGGAGGTCGGAGTCACCTAGTGCAG", "binding signal": "4096 fluorescence intensity (a.u.)"}
{"sequence": "TGGCCCATCAGAGTCAGAGCCGCCGCCGACTCCAGATTCCCGGAGTCACCTAGTGCAG", "binding signal": "3220 fluorescence intensity (a.u.)"}
{"sequence": "CCCCATCCTAGATGGAACAACCACGTCATCTCATGGGTGACGGAGTCACCTAGTGCAG", "binding signal": "14800 fluorescence intensity (a.u.)"}
{"sequence": "TCGATTTACTGACAAAATTGTATCCCAAAACAATGGCTTACGGAGTCACCTAGTGCAG", "binding signal": "33700 fluorescence intensity (a.u.)"}
{"sequence": "TCAACCGTATCTGACGCCTGCATTTCCTCTACCAGCCAAGCGGAGTCACCTAGTGCAG", "binding signal": "4010 fluorescence intensity (a.u.)"}
{"sequence": "GGTCGACCCACCGTCTGCCACGTCAGCTTGCTGCCCACCACGGAGTCACCTAGTGCAG", "binding signal": "48400 fluorescence intensity (a.u.)"}
{"sequence": "ACCAAACATTACCTAATGCAATCGAACTATCGAAGACATGCGGAGTCACCTAGTGCAG", "binding signal": "3700 fluorescence intensity (a.u.)"}
{"sequence": "AAATATAATAAATTTAATGTTAACATATTTTACACGTAAGCGGAGTCACCTAGTGCAG", "binding signal": "9740 fluorescence intensity (a.u.)"}
{"sequence": "GTGTGTGTATGACAGGTGGGACCATATATTAATAGTGTAGCGGAGTCACCTAGTGCAG", "binding signal": "3480 fluorescence intensity (a.u.)"}
{"sequence": "ACCAAAGTTGGTACAAGTGTATAATCAGAATGGGAGAGCGCGGAGTCACCTAGTGCAG", "binding signal": "21600 fluorescence intensity (a.u.)"}
{"sequence": "CATTCCCTCCTCCTCCTCCTCCTCCTCCTGAATCCCTCCTCGGAGTCACCTAGTGCAG", "binding signal": "3380 fluorescence intensity (a.u.)"}
{"sequence": "TTAGTATTTAAAATTTAAAAGCAAAGTCATTCTCCTTCTACGGAGTCACCTAGTGCAG", "binding signal": "8610 fluorescence intensity (a.u.)"}
{"sequence": "ACAAATACTGATACATATACCTATACGTATGCGTCACCGTCGGAGTCACCTAGTGCAG", "binding signal": "8380 fluorescence intensity (a.u.)"}
{"sequence": "TGGTCACTGCAGCAGGTTCAGGACAAAGCAACCTGTTTCTCGGAGTCACCTAGTGCAG", "binding signal": "3600 fluorescence intensity (a.u.)"}
{"sequence": "GTATTGGAGCTCTACAGTTCGGTCTACTCCTCTCTGTTGCCGGAGTCACCTAGTGCAG", "binding signal": "27500 fluorescence intensity (a.u.)"}
